Measurements: PubChem BioAssay (Tox21)
Results filed as inconclusive are left out. Unmarked numbers belong to inactive results. Calls of active or inactive are those of the source. Calls come from the whole dose curve.

Target: Beta-2 adrenergic receptor (Homo sapiens) (UniProt P07550)
Assay: Adrenergic beta2 receptor (ADRB2) small molecule antagonists, cell-based qHTS assay (AID 1963592); note: nearly all actives have a fitted effect of over 50% in size
Conditions: CHO-ADRB2 cells, isoproterenol-stimulated cAMP HTRF ratio, 0.5 h; series mostly up to 92.4 µM; activity change, negative = inhibition: at the top concentration
Description: U.S. Tox21 Program National Center for Advancing Translational Sciences [NCATS] Division of Preclinical Innovation [DPI] U.S. Environmental Protection Agency [EPA] National Institutes of Environmental Health Sciences [NIEHS] National Toxicology Program [NTP] U.S. Food and Drug Administration [FDA] Tox21 Assay Overview: Beta adrenergic receptors (Beta-ARs) belong to the G-protein coupled receptor (GPCR) superfamily, includes three subtypes - beta1, beta2, and beta3. Beta1-AR is the predominant receptor subtype expressed in the heart, and beta2-AR is expressed in the kidney, lung, blood vessel and in the heart, and beta3 is found in the adipocytes. Beta1 and 2 ARs couple to Gs protein and elevate cyclic adenosine mono phosphate (cAMP), which activates protein kinase A and leads to the downstream signaling responsible for the physiological actions. Beta-AR agonists or antagonists are the most prescribed therapeutic agents for heart failure and asthma, and these were one of the first target receptors for the rational drug design. Tox21 10K compound library was screened using the cAMP-Gs dynamic assay (Cisbio Bioassays, Shelton, CT) to identify agonists/antagonists of the Gs-coupled human adrenergic, beta2 receptor (ADRB2) in the CHO-ADRB2 cell line (Codex BioSolutions, Inc. Gaithersburg, MD), which stably over-expresses ADRB2. The principle of cAMP-Gs dynamic assay is based on HTRF technology, which facilitates the fluorescence resonance energy transfer (FRET) between donor Europium cryptate and acceptor d2-labeled cAMP. The cAMP generated within cells competes with the red acceptor, d2-labled cAMP, for binding to the monoclonal anti-cAMP-cryptate (Europium donor). An increase in intracellular cAMP leads to the disruption of FRET signal, and the signal is inversely proportional to the cAMP concentration. Propranolol HCl (Sigma-Aldrich, St. Louis, MO) was used as a positive control in the screening.
Tox21 Assay Protocol Summary: CHO-ADRB2 cells were dispensed at 1,000/well in 4uL assay medium into white/solid 1536-well plates (Greiner Bio-One North America Inc., Monroe, NC) using a Multidrop Combi dispenser (ThermoFisher Scientific, Waltham, MA). The assay plates were incubated at 37C and 5% CO2 for an overnight (18-20hr). Then positive control and test compounds dissolved in DMSO were transferred to the assay plates at 23nL using a Pintool station (Wako, San Diego, CA). Following the compound and positive control transfer, 1uL agonist-stimulation mix containing 1nM Isoproterenol HCl, 100uM IBMX and 25uM Ro-20-1724 was added to each well of the assay plates using BioRAPTR Flying Reagent Dispenser (FRD, Beckman Coulter, Brea, CA). The assay plates were incubated at room temperature for 0.5hr. Then 2.5ul each d2-labled cAMP and anti-cAMP-cryptate solutions were added separately to each well of the assay plates using an FRD and the assay plates were incubated at room temperature for 1hr. The fluorescence signal was measured at two different wavelengths (665nm and 615nm) using an Envision plate reader (Perkin Elmer, Shelton, CT). Data were expressed as the ratio of 665 nm/615 nm.
% is set by controls: 0 for no effect and ±100 for the full control effect.

Beta-2 adrenergic receptor (Homo sapiens), sequence (P07550 whole entry, looked up): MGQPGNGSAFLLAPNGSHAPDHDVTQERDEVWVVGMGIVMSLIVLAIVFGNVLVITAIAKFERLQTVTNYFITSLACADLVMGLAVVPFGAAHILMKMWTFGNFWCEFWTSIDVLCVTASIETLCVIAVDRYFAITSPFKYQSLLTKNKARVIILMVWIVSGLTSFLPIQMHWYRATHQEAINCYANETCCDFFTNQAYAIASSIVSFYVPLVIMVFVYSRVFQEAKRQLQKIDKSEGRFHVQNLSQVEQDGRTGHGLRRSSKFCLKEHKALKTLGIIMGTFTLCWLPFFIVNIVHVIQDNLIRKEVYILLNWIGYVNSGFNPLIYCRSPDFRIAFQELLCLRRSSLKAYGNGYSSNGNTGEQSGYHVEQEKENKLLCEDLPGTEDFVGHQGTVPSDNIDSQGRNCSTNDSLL

Compound	activity change, negative = inhibition	Potency
NC(=O)CCCCC(N)=O	1.27%	
C=CC(C)(O)CC/C=C(\C)CC (stereo not given)	0.381%	
NCCNCCNCCNCCN		inactive
C=CC(C)(O)CC/C=C(/C)CCC=C(C)C (stereo not given)	-13.2%	
COc1ccc(COC(C)=O)cc1		inactive
O=c1cc(CO)occ1O	5.47% [at 42.5 µM]	
CCCCCc1cccc(=O)o1	2.7%	
CN(C)CCCN(C)CCCN(C)C	0.913%	
CC(O)CCCCn1c(=O)c2c(ncn2C)n(C)c1=O (stereo not given)	0.423% [at 42.5 µM]	
CCOCCOCC	-13.2%	
O=C1c2cccc(O)c2C(=O)c2c(O)cccc21		inactive
Nc1ccc2cc3ccccc3cc2c1		inactive
CCn1c2ccccc2c2ccccc21	4.06%	
CC1=CC(C)C(C=O)CC1 (stereo not given)	-0.224%	
NS(=O)(=O)c1ccccc1OC(F)(F)F	-0.994%	
Cc1ccc(C)cc1	-0.0542%	
O=C(O)c1cccc(C[C@@H]2COc3ccc(OCc4nc5cc(F)ccc5s4)cc3[C@@H]2O)c1	-5.36%	
CCC(C)(Oc1ccc(C2(c3ccc(OC(C)(CC)C(=O)O)cc3)CCCCC2)cc1)C(=O)O (stereo not given)	8.28% [at 42.5 µM]	
CC(C)=CCC/C(C)=C/C(=O)O	8.63%	
Cc1cc(C)cc(N)c1	-13.2%	

Compound	activity change, negative = inhibition	Potency
Cc1cc(N)no1	-7.57%	
CCCCCCCCOC(=O)CCCCCCCCC(=O)OCCCCCCCC	4.26%	
CCC1COC(=O)O1 (stereo not given)	0.441%	
[O-][n+]1ccc(Cl)cc1	15.4%	
CC1(C)C(O)C(C)(C)C1O (stereo not given)	0.088%	
CC(=O)C1(C)CC2=C(CCCC2(C)C)CC1C (stereo not given)		inactive
CC(C)(O)Cc1ccccc1	0.0033%	
C=CC(=O)OCCCCCC	-1.59%	
C[C@@H](O)[C@H]1C(=O)N2C(C(=O)O)=C(SCCN=CN)C[C@H]12	-2.61% [at 42.5 µM]	
CCC(=O)O[C@H]1[C@H](O[C@@H]2[C@@H](C)[C@H](O[C@H]3C[C@@](C)(OC)[C@@H](O)[C@H](C)O3)[C@@H](C)C(=O)O[C@H](CC)[C@@](C)(O)[C@H](O)[C@@H](C)C(=O)[C@H](C)C[C@@]2(C)O)O[C@H](C)C[C@@H]1N(C)C		inactive
CC(C)CCCC(C)N (stereo not given)	-13.3% [at 42.5 µM]	
Cc1cccc(C)c1[N+](=O)[O-]		inactive
Nc1c(NC/C=C\COc2cc(CN3CCCCC3)ccn2)c(=O)c1=O	0.774% [at 19 µM]	
FC(F)(F)c1cccc(Cl)c1	1.17%	
O=Cc1ccc(Cl)c(Cl)c1	3.48%	
C[N+](C)(C)CC[N+]1(C)Cc2c(Cl)c(Cl)c(Cl)c(Cl)c2C1	7.41% [at 42.5 µM]	
CC(=O)OCCCc1ccccc1	-6.16%	
CN(C)Cc1ccccc1O	0.624%	
O=C1CC(c2ccc(Cl)cc2)CC(=O)N1	1.62% [at 42.5 µM]	
CCN(CC)CC(=O)Oc1ccc(NC(C)=O)cc1	-2.02% [at 42.5 µM]	
